Sampled rows, rich in hits. Any-hit rate of the full collection: about 2.2%.
FUS yeast rescue = rescues growth of FUS-expressing yeast; S. cerevisiae FUS-expressing, growth rescue, OD600, 24 h; Potency, µM (highest dose often 76.6 µM), hits mostly activators; 390,000 tested, 0.24% active; AID 1347120; note: nearly all actives have a fitted effect of over 55% in size
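FUS-expressing yeast, raffinose-pregrown, induced in 2% galactose minimal medium at OD 0.005; compounds in a dilution series, 24hr at 30C. Growth restoration read as absorbance at 600 nm. CP55940 positive control, DMSO negative.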
TDP-43 yeast inh = inhibitors of TDP-43 toxicity in yeast; Potency, µM (top dose mostly 46.1 µM), hits mostly activators; 410,000 tested, 1.8% active; AID 652104; TDP-43 expressing yeast growth rescue, BacTiter-Glo, 24 h; note: nearly all actives have a fitted effect of over 50% in size
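Luminescence from BacTiter-Glo reports growth of TDP-43-expressing yeast after 24 hr at 30 deg C with compound. Cells were raffinose-pregrown to mid-log, then seeded in galactose medium at OD600=0.02.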
Abeta rescue = compounds reversing amyloid beta toxicity in yeast; yeast expressing A-beta42, growth rescue, OD600, 48 h; response scale: 0% DMSO, 100% iron-clioquinol control; 410,000 tested, 0.063% active; Potency, µM (highest dose often 46.1 µM), usual class: activators; note: nearly all actives have a fitted effect of over 55% in size
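Growth rescue measured by 600 nm absorbance after 48 h yeast culture at 30 C with compound. Values normalized between DMSO and an equimolar ferric chloride plus clioquinol control.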
Mito fusion act = mitochondrial division inhibition or fusion activation; S. cerevisiae fusion-defective mutant growth rescue, CellTiterGlo 48 h; Potency, µM (highest dose often 46.1 µM), usual class: activators; 320,000 tested, 0.23% active; AID 485298; note: nearly all actives have a fitted effect of over 45% in size
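Compounds are tested for their ability to restore growth of mitochondrial fusion-defective yeast strains at non-permissive 37C in YPEG medium over 48 hours. Viability is quantified by luciferase luminescence.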
aSyn yeast inh = rescues yeast growth from alpha-synuclein toxicity; Yeast expressing alpha-synuclein, growth rescue, BacTiter-Glo, 24 h; Potency, µM (top dose mostly 46.1 µM), most hits filed as activators; 370,000 tested, 0.14% active; note: nearly all actives have a fitted effect of over 65% in size
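Readout is rescue of growth in alpha-synuclein-expressing yeast, so inhibitors of toxicity appear as activators. Growth after 24 hr at 30 deg C in galactose medium is quantified by luminescence.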
Numbers stand for hits; – = inactive; ? = inconclusive; · = no result shown; ! = not confirmed by another sample; [ ] = another dose, or the depositor's remark. Calls come from the whole dose curve; as a rule, active = well fitted curve in the direction sought with a large enough effect; inconclusive = small, poorly fitted or top-dose-only effect, or another doubt; inactive = no such curve, though single readings can be large; an effect the other way counts as inactive or inconclusive.

SMILES	FUS yeast rescue	TDP-43 yeast inh	Abeta rescue	Mito fusion act	aSyn yeast inh
CCCCNC(=O)C1C(c2ccccc2)=Nc2ccccc2N1C(=O)c1ccc(C(F)(F)F)cc1 (stereo not drawn)	?	–	–	·	–
Cc1ccc(CNS(=O)(=O)c2ccc(Br)s2)cc1	–	?	–	–	–
Nc1c(C(=O)Nc2ccccc2Br)sc2nc(-c3cccs3)ccc12	–	–	–	·	·
COc1ccc([C@H]2CC(=O)C=C(c3cccc(C(F)(F)F)c3)C2)cc1	–	?	–	?	–
COc1cccc(N2CC(NC(=O)C3CC3)CC2=O)c1 (stereo not drawn)	–	–	–	·	·
Cc1cc(-c2ccc(C)c(S(=O)(=O)NCc3ccc(Br)cc3)c2)on1	–	18µM	–	?	–
CC(C)(C)NC(=S)N1CCC(C(=O)c2ccc(F)cc2)CC1	–	–	–	–	–
CSc1oc(-c2ccc(F)cc2)nc1S(=O)(=O)c1ccccc1	–	–	–	–	–
Cc1ccc(Nc2ncnc3c2cnn3-c2ccccc2)c(C)c1	–	35µM	–	·	–
COc1cc(OC)cc(C(=O)O/N=C(\N)c2cccc(C)c2)c1	–	?	–	–	–
COc1ccc(-c2ccc(CCC(=O)O)o2)cc1	?	10µM	–	–	?
CCCCOc1ccc(C2C(=O)N(C3CCCCC3)CC(=O)N2CC2CCCO2)cc1 (stereo not drawn)	8.9µM	–	–	–	–
O=C([C@@H]1C[C@H]1c1ccccc1)N1CC[C@H]2[C@H](CCCN2Cc2cc(F)cc(F)c2)C1	–	·	·	·	·
Oc1ccc(Cc2ccccc2Cl)c(O)c1	–	12.6µM	–	·	–
O=C(COC(=O)/C=C/c1ccco1)NCc1ccccc1	–	–[9.22 µM]	–	–	–
CCOc1ccc(C(=O)NCC(=O)OCc2c(F)cccc2Cl)cc1	·	22µM	–	–	–
CCOc1ccc(NC(=O)CSc2nc3nc(C)c(Cc4ccccc4)c(C)n3n2)cc1	–	25µM	–	·	·
CC(OC(=O)c1ccccc1OCC(=O)Nc1ccc(Br)cc1)C(=O)NC1CCCC1 (stereo not drawn)	·	·	·	·	–
CC(NS(=O)(=O)OCC(Cl)(Cl)Cl)c1ccc(Br)cc1 (stereo not drawn)	–	35µM	–	–	–
Nc1ncnc2c1ncn2C1CCCO1 (stereo not drawn)	–	35.5µM	–	–	–
Cc1c(Cl)cccc1-n1ncc(C(=O)NCc2cccs2)c1C1CCN(C(=O)OC(C)(C)C)CC1	?	32µM	?	·	·
COc1ccc(CN2C(C(=O)NC3CCCC3)CSCCS2(=O)=O)cc1 (stereo not drawn)	–	·	·	·	·
O=C(c1ccc(Cl)cc1)N1CCC(O)(CSc2ccc(Cl)cc2)CC1	–	35µM	–	–	?
CCc1nc2ccc(C(=O)Nc3cc(-c4ccccc4)ccc3OC)cn2c1N(C)CCCc1ccccc1	?	20µM	–	·	–
COc1ccc(C(c2nnnn2C(C)(C)C)N2CCN(c3nc4ccccc4s3)CC2)cc1 (stereo not drawn)	–	–	–	–	–
SMILES	FUS yeast rescue	TDP-43 yeast inh	Abeta rescue	Mito fusion act	aSyn yeast inh
COc1ccc(C2=NN(C(=O)CSc3nc4ncc(Cl)cc4[nH]3)C(c3ccco3)C2)cc1 (stereo not drawn)	?	35µM	–	–	–
COc1ccc2c(c1)CN1C(=O)N(Cc3ccc(F)cc3)S(=O)(=O)CC21 (stereo not drawn)	–	·	·	·	·
C#CCOCCOCCOCCNc1nc(N2CCN(C(=O)CCCCCCCCCCNC(=O)[C@H](CCCCN)n3cc(C[C@@H](C)CC)nn3)CC2)nc(N2CCN(C(=O)CCCCCCCCCCNC(=O)[C@H](CCCCN)n3cc(C[C@@H](C)CC)nn3)CC2)n1	?	–	–	·	–
COc1ccccc1CC(=O)N1CCN(c2cccc(Cl)c2)CC1	–	13µM	–	–	–
CC(C)(C)c1cc(C(=O)NNC(=O)c2ccc(C(F)(F)F)cc2)no1	–	–	–	–	–
O=C(Nc1nnc(C2CC2)o1)c1ccc(S(=O)(=O)N2CCCCC2)cc1	–	–	?	–	?
Fc1ccc(-c2csc(-c3ccncc3)n2)cc1	–	12.6µM	–	–	–
CCOC(=O)C(=CNc1ccc(Cl)cn1)C(=O)OCC	–	11µM	–	–	–
O=c1ccc(-c2ccccc2)nn1Cc1ccccc1	–	22µM	–	·	–
Cc1ccc(NC(=O)C2CCN(c3nnc(-n4cccc4)s3)CC2)cc1C	–	·	·	·	·
O=C(OCCOCCOC(=O)Oc1ccccc1)Oc1ccccc1	·	14µM	–	·	–
COc1ccc(OC(C)C(=O)NCc2nc(-c3ccc(Cl)cc3)no2)cc1 (stereo not drawn)	?	15.8µM	–	·	·
O=C(Nc1c(Cl)cccc1Cl)c1cc(-c2cccc(O)c2)on1	–	16µM	–	·	·
COc1ccc(C)cc1NC(=O)CSc1ccc(-c2ccco2)nn1	–	18µM	–	–	–
O=S1OC(c2ccccc2)c2cc(Cl)ccc21 (stereo not drawn)	–	12.6µM	–	–	–
COc1ccc(-n2ccnc2SCC(=O)Nc2nnc(C)s2)cc1	–	–	–	·	·
O=S(=O)(c1ccccc1F)N1CCC(Oc2ccc(-n3cnnn3)cc2)CC1	–	13µM	?	10µM	–
COc1cccc(S(=O)(=O)Nc2noc3ccccc23)c1	–	?	–	–	–
Cc1cc(C)c(NC(=O)CSCc2nc3sc(C)c(C)c3c(=O)[nH]2)c(Cl)c1	–	–	–	–	–
OC(c1cccc(Cl)c1)c1nc(/C=C/c2ccc(C(F)(F)F)cc2)cs1 (stereo not drawn)	–	–	–	·	–
COc1cc(NC(=O)Cc2c(C(=O)O)c(C)cn2C)cc(OC)c1	–	–	–	·	·
Cc1ccc(NC(=O)CC2C(=O)OCC3CCCCN32)cc1Cl (stereo not drawn)	–	–	–	–	–
O=C(NCc1cccs1)c1ccc2c(c1)N(Cc1ccccc1Cl)C(=O)c1ccccc1S2	?	–	–	·	·
COc1cc(-c2nnc(COc3ccc4ccccc4c3)o2)cc(OC)c1OC	·	28.2µM	–	–	–
O=[N+]([O-])c1ccc(NN=Cc2ccccc2O)nc1	–	22µM	–	·	–
O=S(=O)(NCc1csc(-c2cccs2)n1)c1ccc(Cl)cc1	–	?	–	–	–
CCCOc1ccc(NC(=O)CC2C(=O)OCC3CCCCN32)cc1 (stereo not drawn)	–	35.5µM	–	–	–
Cc1cc(NS(=O)(=O)c2ccc(C(C)C)cc2)no1	–	14µM	?	–	–
CCCCNC(=O)NS(=O)(=O)c1ccc(NC(=O)CSc2nnc(-c3cccs3)n2-c2ccc(OC)cc2)cc1	–	·	·	·	·
O=S(=O)(NCCSCc1c(Cl)cccc1Cl)c1ccc2c(c1)OCCO2	–	35µM	–	–	–

Assay outcomes as filed in PubChem BioAssay.
